MRP resist rev: MRP-mediated drug resistance reversal | AID 602 | differential viability (reversal), % at 10 µM | H69AR cells + 2 uM doxorubicin, CellTiter-Glo, 72 h | 85,000 compounds, 0.04% hits;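 active means viability drop by adding the cancer drug above about 55%, with treated viability meeting a 40% cutoff, limit read from the data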;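 further: viability without doxorubicin minus viability with 2 µM doxorubicin for each compound; larger differential means the compound sensitizes cells more to doxorubicin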
MRP1 act: activates MRP-1 | H69AR cells + doxorubicin, viability rescue, CellTiter-Glo | viability increase, % at 10 µM | 140,000 compounds, 0.61% hits;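 active means viability gain under doxorubicin at or above a set limit, the compound median plus 3 SD, cut at about 4.7% in these data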;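 further: MRP-1 overexpressing cells given doxorubicin 25 µM after compound pretreatment; 18-22 h compound pretreatment then 72 h with doxorubicin before readout; 0% = doxorubicin-only wells and 100% = vehicle-treated cells without doxorubicin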
S1P2 agonist: agonists of human S1P2 receptor; O95136; activation, % at 4.5 µM; S1P2-expressing cell line, agonist reporter read-out; 97,000 compounds, 0.46% hits; in the data active means activation above about 16%;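 further: 0% = vehicle low control and 100% = maximal reference agonist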
GALR2 ag: activates the human galanin receptor 2; O43603; GALR2-expressing cells, agonist activation read-out; activation, % (test concentration not listed); 140,000 compounds, 0.48% hits; in the data active means activation above about 5%, passing the limit was not always enough;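 further: 0% = vehicle buffer wells and 100% = reference agonist at full effect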
Target sequence (O43603 whole entry, looked up): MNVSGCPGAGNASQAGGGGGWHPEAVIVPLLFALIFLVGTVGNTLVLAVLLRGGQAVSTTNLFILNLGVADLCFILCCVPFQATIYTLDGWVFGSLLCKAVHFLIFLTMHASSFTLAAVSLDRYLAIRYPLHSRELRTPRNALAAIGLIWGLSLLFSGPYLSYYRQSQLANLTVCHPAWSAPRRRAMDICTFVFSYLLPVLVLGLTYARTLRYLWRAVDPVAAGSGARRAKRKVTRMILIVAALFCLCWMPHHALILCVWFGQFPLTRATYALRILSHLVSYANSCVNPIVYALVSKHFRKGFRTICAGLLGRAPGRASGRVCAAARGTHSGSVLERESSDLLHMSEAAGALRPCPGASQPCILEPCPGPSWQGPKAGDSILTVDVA
GALR2 blocker: GALR2 (human) receptor antagonism | O43603 | GALR2-expressing cells, antagonist mode | inhibition, % at 4 µM | 140,000 compounds, 0.39% hits; in the data active means inhibition above about 27%;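 further: cells stimulated with galanin 1-16 at roughly its EC80; 0% = agonist challenge control and 100% = basal control without agonist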
S1P2 blocker: blocks the human S1P2 receptor; AID 736; O95136; 97,000 compounds, 0.21% hits; inhibition, % at 5 µM; cell-based S1P2 antagonist assay, inhibition at 5 uM; in the data active means inhibition above about 45%;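 further: CRE beta-lactamase reporter cells expressing human S1P2 stimulated with S1P; 0% = agonist at EC80 alone and 100% = agonist plus reference antagonist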
* marks the source's active call; other numbers are inactive results; x = no result shown. Compounds with a hit are over-represented: about 1.7% of the library has one in this group of screens.

SMILES	MRP resist rev	MRP1 act	S1P2 agonist	GALR2 ag	GALR2 blocker	S1P2 blocker
O=C(CSc1nnc(COc2ccc(Cl)cc2)o1)N1c2ccccc2CCc2ccccc21	-54	0	-7	-3	-12	3
CCC(=O)Oc1ccc2ccccc2c1CNC(=O)c1ccccc1	x	1	x	-1	13	x
O=C(Cn1cncc1-c1ccc([N+](=O)[O-])cc1)Nc1ccccc1F	x	-3	x	0	-2	x
CCN1C(=O)C2(C(C#N)=C(N)Oc3n[nH]c(-c4ccc(Cl)cc4)c32)c2ccccc21 (configuration not stated)	22	-2	-2	0	1	-5
CC1N=C2c3ccccc3N=C(SCc3cc(=O)n4ccccc4n3)N2C1=O (configuration not stated)	-3	x	x	x	x	x
COc1cccc(-n2nc(C(C)=O)c(C#N)c2-c2ccco2)c1	x	-2	x	-3	5	x
COc1ccc(-c2cc(C(=O)Nc3c(Cl)cc(Cl)cc3Cl)c3ccccc3n2)cc1OC	x	-4	x	4.9*	0	x
CCOc1ccccc1N(C(=O)c1snc(C(N)=O)c1N)C(C(=O)NCCC(C)C)c1ccco1 (configuration not stated)	-10	5.3*	-2	1	-9	-8
CCc1cc(=O)oc2c(C)c(OCC(=O)N3CCCc4ccccc43)ccc12	-8	3	-3	-3	-2	6
O=C(NCc1ccc(Cl)cc1)C(=O)NCC1OCCN1C(=O)c1cccs1 (configuration not stated)	x	6.4*	x	0	2	x
CCOc1ccc(NC(=O)N2CCC(n3c(=O)[nH]c4ccccc43)CC2)cc1	-16	5.6*	x	x	x	x
COc1ccc(C2Nc3ccccc3C(=O)N2c2ccc(F)cc2)cc1CSc1ccccn1 (configuration not stated)	x	0	x	6.4*	0	x
Cc1nn(-c2nc3ccccc3s2)c(N)c1-c1ccccc1	7	-1	22*	-3	11	3
COc1cccc(C2C=C(c3cccs3)Nc3ncnn32)c1OC (configuration not stated)	0	-1	-11	0	10	26
O=C(CSc1nnc(-c2ccccc2F)n1C1CC1)Nc1cccnc1Cl	x	-2	x	0	13	x
CCCCn1nnc(NC(=S)NC(=O)c2cccs2)n1	x	8.8*	x	-1	1	x
CC1(C)CC(CC(=O)Nc2nccs2)(c2ccccc2)CCO1 (configuration not stated)	x	1	x	-1	-11	x
O=C(O)c1cccc(N2C(=O)C3CC=C(Cl)CC3C2=O)c1 (configuration not stated)	-8	10*	-3	-1	3	-7
O=C(Nc1cccc(NC(=S)NC(=O)c2cccs2)c1)c1ccccc1	x	0	x	-1	-8	x
CNc1oc(-c2ccc(C)cc2)nc1P(=O)(c1ccccc1)c1ccccc1	x	7.4*	1	-1	-6	-10
COc1ccccc1-c1nnc(SC2CCc3ccccc3NC2=O)s1 (configuration not stated)	1	6.3*	-5	-1	3	-3
CCOC(=O)c1[nH]c2cc(OC)c(OC)cc2c1N	0	8.5*	-3	-2	1	-9
CC(=O)OCC(=O)[C@@]1(O)[C@H](C)C[C@H]2[C@@H]3CCC4=CC(=O)C=C[C@]4(C)[C@@]3(F)[C@@H](O)C[C@@]21C	-12	10*	x	-1	-14	x
O=C(Cc1ccccc1)NC(Nc1ccccc1)C(Cl)(Cl)Cl (configuration not stated)	x	-5	-9	1	-23	10
O=c1c2ccccc2nc(-c2ccccc2)n1Cc1ccco1	-2	-4	33*	-1	-9	-4
Cc1cc(NC(=O)c2cc(C(C)C)on2)nn1Cc1ccc(Cl)cc1	-8	6.7*	-2	-5	7	-16
O=C(Nc1nc(=O)n(C(=O)C2CC2)s1)c1ccccc1	x	6.8*	-10	-4	11	2
Cc1nc(N2CCN(Cc3ccc4c(c3)OCO4)CC2)nc2c1C(=O)CC(c1ccco1)C2 (configuration not stated)	x	2	-1	-4	4	-13
C/C(=N/N1CCN(c2ccccn2)CC1)c1cccc([N+](=O)[O-])c1	x	2	x	0	-3	x
COc1cc(/C=N/NC(=O)c2cccnc2)ccc1OS(=O)(=O)c1cc(C)ccc1C	x	-1	x	-1	4	x
